For 10 compounds, Percent Effect results are on record in ChEMBL document CHEMBL3988442, “University of Dundee, Small-Polar-MMV Screening Library” (2021).

For some assays here: Potency and affinity values are given separately.

Design in all cases: scale not given: direction of the effect not stated beside the values
In experiment [1] the target is Protein translocase subunit SecA (Escherichia coli (strain K12)) (UniProt P10408). In words: Assay to Identify E. coli SecA ATPase Inhibitors. The format is functional. The following applies: 30 µM.
The target of experiment [2] is T1, Ubiquitin-activating enzyme e1, putative (Leishmania donovani (strain BPK282A1)) (UniProt E9BSI1).
T1 sequence (whole entry): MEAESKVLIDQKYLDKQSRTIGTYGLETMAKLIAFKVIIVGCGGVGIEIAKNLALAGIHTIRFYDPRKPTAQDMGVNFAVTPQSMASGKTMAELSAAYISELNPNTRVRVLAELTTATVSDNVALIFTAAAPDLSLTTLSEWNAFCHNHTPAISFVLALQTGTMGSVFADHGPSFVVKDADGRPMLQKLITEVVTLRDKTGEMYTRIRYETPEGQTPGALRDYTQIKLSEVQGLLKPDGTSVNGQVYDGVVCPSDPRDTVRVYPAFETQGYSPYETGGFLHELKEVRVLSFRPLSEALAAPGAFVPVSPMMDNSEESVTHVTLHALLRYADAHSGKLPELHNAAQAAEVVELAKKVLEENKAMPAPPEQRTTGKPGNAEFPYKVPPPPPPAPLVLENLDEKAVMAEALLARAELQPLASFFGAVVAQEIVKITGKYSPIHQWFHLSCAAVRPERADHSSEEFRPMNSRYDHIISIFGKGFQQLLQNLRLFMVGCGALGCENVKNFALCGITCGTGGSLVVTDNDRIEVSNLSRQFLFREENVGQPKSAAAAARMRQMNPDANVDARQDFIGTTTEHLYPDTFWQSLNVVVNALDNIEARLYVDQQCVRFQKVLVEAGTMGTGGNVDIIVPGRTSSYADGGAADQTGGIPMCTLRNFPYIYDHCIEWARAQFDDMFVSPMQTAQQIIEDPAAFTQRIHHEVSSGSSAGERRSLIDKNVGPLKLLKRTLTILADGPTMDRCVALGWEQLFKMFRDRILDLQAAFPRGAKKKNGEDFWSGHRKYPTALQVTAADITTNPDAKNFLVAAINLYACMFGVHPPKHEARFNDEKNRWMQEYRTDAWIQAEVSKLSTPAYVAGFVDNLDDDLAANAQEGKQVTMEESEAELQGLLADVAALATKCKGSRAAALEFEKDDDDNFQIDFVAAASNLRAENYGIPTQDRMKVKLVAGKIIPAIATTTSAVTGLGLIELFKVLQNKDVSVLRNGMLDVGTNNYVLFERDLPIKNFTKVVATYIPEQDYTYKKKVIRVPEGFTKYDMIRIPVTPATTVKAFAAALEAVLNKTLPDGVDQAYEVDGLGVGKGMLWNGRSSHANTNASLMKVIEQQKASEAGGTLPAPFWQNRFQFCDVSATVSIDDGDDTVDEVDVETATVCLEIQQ
In words: Leishmania donovani Ubiquitin Activating Enzyme (LdE1). Conditions: 30 µM. It is filed as functional.

For experiment [3], the target named is AMP-activated protein kinase, AMPK (Homo sapiens) (UniProt P54646+O43741+P54619+Q9UGJ0+Q9Y478+Q13131+Q9UGI9). The experiment in a line: AMP-dependent Kinase enzyme assay. An in vitro enzyme assay that detects ADP turnover that is directly proportional to AMPK activity. This uses naive AMPK that is activated during the assay with MK-8722. It is filed as functional. Conditions: 30 µM.

Experiment [4] concerns the target Sialic acid-binding Ig-like lectin 9 (Homo sapiens) (UniProt Q9Y336). In words: Hs-Siglec9 ALPHAscreen SOP 20170721. Conditions: 10 µM. A general note: Alpha assays give light when donor and acceptor beads are brought close together.
For experiment [5], the system named is Trypanosoma cruzi. The experiment in a line: Trypanosoma cruzi phosphomannomutase and mannose-1-phosphate guanylyltransferase assay. Conditions: 10 µM. It is filed as functional.
Experiment [6] has as its target T2, Arginase-2, mitochondrial (Homo sapiens) (UniProt P78540).
T2 sequence (whole entry): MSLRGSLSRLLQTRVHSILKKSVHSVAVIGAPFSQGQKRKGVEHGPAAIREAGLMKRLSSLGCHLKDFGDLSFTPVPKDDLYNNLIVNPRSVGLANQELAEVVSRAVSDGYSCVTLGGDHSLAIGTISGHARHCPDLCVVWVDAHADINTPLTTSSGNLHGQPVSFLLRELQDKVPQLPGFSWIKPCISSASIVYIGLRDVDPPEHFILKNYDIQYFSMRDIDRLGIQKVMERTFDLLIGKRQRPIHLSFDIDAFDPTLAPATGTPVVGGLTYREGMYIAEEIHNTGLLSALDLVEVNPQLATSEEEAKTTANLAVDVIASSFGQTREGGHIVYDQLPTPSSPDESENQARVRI
In words: in vitro enzyme assay to detect the production of urea directly proportional to the activity of Arginase II. Note: in the data most compounds retested in dose-response had high values. Conditions: 33.3 µM. It is filed as functional.

In experiment [7] the target is T3, Proteasome subunit beta (Trypanosoma cruzi) (UniProt O96673).
T3 sequence (whole entry): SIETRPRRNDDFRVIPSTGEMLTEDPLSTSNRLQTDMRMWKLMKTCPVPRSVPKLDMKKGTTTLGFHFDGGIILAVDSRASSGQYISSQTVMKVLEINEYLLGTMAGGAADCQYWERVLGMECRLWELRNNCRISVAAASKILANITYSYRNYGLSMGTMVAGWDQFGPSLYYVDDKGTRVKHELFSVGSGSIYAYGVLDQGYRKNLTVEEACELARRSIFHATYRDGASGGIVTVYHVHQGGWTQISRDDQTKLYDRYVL
The experiment in a line: Trypanosoma cruzi proteasome chymotrypsin-like activity (TcProtChymo) assay. Note: in the data most compounds retested in dose-response had high values. It is filed as functional. The following applies: 9.37 µM.

For experiment [8], the species on record is Homo sapiens. The experiment in a line: To identify inhibition of the IFN signalling (Jak-Stat) pathway via expression of an eGFP reporter gene under the control of an IFN-stimulated response element (ISRE) containing MxA promoter. The format is functional. Conditions: 30 µM. On the technique in general: A reporter such as luciferase makes a cellular process visible.

The target in experiment [9] is T4, Tyrosyl-tRNA synthetase, putative (Trypanosoma cruzi (strain CL Brener)) (UniProt Q4DSP6).
T4 sequence (whole entry): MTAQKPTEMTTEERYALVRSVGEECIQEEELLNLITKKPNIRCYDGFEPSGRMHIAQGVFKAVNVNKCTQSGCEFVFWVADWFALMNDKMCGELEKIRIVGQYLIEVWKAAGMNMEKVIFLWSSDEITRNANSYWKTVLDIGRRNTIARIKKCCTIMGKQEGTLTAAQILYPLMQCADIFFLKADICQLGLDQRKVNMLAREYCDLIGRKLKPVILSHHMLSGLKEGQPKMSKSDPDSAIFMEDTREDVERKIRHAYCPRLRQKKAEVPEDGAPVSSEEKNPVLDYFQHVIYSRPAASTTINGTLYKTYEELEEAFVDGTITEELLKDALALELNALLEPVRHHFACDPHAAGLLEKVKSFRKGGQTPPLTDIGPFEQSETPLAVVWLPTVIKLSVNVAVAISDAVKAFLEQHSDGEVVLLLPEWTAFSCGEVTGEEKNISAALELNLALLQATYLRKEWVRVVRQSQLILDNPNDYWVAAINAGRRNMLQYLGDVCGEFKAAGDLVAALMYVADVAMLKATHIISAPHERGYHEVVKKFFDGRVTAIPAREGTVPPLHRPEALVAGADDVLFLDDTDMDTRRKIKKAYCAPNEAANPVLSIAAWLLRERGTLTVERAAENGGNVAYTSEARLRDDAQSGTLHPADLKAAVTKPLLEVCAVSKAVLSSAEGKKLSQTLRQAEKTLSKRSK
In words: Trypanosoma cruzi tyrosyl tRNA synthetase (TcYRS) _High Tyrosine SOP. Note: in the data most compounds retested in dose-response had high values. The format is functional. The following applies: 30 µM.

Experiment [10] has as its target T4, Tyrosyl-tRNA synthetase, putative (Trypanosoma cruzi (strain CL Brener)). The experiment in a line: Trypanosoma cruzi tyrosyl tRNA synthetase (TcYRS) SOP. It is filed as functional. Conditions: 30 µM.
The target in experiment [11] is Chromo domain-containing protein 1 (Saccharomyces cerevisiae (strain ATCC 204508 / S288c) (Baker's yeast)) (UniProt P32657). The experiment in a line: ScCHD-1 Enzyme Inhibition Assay. Note: in the data most compounds retested in dose-response had high values. It is filed as functional. Conditions: 30 µM.
Chain of Chromo domain-containing protein 1 (Saccharomyces cerevisiae (strain ATCC 204508 / S288c) (Baker's yeast)) (P32657 whole entry, the tested form may be a part): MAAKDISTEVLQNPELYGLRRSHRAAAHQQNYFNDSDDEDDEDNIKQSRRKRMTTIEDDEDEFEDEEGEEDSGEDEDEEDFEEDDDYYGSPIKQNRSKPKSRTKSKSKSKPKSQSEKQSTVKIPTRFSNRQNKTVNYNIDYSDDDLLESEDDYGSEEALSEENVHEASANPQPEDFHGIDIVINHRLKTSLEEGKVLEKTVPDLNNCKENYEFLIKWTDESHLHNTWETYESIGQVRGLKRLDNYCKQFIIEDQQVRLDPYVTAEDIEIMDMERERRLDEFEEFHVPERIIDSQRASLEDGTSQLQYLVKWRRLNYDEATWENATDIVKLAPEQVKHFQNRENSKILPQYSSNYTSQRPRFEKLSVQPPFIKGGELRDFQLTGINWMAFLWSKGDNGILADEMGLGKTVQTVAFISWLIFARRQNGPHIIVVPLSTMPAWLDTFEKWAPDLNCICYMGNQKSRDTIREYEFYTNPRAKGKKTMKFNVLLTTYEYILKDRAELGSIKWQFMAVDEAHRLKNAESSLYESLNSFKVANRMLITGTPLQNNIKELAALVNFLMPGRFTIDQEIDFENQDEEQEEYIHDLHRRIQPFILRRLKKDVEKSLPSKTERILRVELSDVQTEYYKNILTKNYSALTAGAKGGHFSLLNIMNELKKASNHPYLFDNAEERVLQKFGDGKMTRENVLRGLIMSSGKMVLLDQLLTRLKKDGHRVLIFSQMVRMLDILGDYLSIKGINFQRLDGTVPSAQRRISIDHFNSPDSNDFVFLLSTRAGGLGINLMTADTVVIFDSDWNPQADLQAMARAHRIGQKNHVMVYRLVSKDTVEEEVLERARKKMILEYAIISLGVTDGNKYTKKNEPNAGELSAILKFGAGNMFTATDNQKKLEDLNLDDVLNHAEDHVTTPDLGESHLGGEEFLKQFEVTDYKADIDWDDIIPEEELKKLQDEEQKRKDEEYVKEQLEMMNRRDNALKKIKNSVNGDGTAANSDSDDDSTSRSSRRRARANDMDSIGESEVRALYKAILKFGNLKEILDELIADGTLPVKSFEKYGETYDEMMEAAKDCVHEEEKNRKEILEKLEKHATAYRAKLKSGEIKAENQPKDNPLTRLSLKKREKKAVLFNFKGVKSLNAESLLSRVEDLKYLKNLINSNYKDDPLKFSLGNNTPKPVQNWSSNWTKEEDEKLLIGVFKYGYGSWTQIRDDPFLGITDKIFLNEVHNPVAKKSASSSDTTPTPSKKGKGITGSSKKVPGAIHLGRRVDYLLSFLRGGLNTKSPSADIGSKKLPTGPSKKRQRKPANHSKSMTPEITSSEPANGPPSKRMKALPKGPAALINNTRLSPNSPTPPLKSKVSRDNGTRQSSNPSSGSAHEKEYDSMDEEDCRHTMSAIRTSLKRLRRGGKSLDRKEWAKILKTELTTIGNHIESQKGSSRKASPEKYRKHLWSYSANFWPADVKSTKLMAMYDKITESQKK

Chain of Sialic acid-binding Ig-like lectin 9 (Homo sapiens) (Q9Y336 whole entry): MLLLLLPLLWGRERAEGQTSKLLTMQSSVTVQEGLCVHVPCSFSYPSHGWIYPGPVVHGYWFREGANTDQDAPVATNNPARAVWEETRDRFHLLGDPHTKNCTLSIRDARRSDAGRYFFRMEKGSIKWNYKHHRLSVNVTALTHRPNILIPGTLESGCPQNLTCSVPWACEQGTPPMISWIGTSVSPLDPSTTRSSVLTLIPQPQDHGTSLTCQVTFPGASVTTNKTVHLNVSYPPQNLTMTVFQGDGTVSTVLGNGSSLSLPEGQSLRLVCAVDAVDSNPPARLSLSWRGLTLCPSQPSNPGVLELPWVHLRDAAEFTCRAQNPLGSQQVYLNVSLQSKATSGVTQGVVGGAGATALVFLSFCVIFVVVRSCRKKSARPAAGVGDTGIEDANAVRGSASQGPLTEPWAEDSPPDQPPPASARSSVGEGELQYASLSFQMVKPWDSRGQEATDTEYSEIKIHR
Chain of Protein translocase subunit SecA (Escherichia coli (strain K12)) (P10408 whole entry): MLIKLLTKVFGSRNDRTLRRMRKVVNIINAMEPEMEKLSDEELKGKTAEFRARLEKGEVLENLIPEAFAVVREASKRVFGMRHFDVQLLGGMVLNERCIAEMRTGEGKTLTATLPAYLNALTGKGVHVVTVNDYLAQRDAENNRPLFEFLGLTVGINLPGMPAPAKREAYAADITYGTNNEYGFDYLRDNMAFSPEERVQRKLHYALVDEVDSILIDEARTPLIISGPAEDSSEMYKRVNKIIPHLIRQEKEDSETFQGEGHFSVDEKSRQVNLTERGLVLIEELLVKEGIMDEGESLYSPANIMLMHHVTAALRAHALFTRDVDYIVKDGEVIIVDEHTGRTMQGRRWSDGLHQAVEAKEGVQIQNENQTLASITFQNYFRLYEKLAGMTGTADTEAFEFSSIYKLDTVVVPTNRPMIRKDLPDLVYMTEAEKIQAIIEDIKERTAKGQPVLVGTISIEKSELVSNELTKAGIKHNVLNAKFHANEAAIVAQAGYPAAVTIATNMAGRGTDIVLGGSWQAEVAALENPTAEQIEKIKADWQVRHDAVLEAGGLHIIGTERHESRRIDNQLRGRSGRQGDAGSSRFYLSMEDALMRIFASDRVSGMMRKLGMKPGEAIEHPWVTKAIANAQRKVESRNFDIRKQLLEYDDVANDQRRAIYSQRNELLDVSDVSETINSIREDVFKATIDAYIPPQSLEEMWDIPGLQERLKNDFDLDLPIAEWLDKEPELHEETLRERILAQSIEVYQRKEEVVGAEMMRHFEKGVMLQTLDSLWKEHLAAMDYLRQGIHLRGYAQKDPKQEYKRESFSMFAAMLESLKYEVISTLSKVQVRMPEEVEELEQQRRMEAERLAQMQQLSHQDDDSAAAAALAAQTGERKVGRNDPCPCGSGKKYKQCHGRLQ

On to `O=c1nc(SCc2ccncc2)c2c(n1CCO)CCCC2`, for which the Percent Effect is -0.843% in experiment [1]; 16.4% in experiment [2]; -2.68% in experiment [3]; 11.4% in experiment [4]; 3.92% in experiment [5]; 19.6% in experiment [6]. For the same compound, the Percent Effect in experiment [7] was 21.8%; in [8] it was 19.8%; in experiment [9], 3.23%; in [10], 7.5%; in [11], -7.55%.
As to `CC(C)Nc1nc(N2CCOCC2)nc2c1CN(CC(=O)N(C)C)CC2`, the Percent Effect was -9.2% in [1]; 0% in experiment [2]; 6.79% in [3]; -0.0149% in experiment [4]; -0.591% in experiment [5]; 1.17% in [6]. The Percent Effect in experiment [7] is -5.37%; in experiment [8], 15.8%; in experiment [9], -1.06%; in experiment [10], -3.85%; in experiment [11], -5.05%.
Regarding `Cc1cncc(C(=O)N2CCC(Cn3cc(-c4ccsc4)nn3)CC2)c1`, the Percent Effect was -2.48% in [1]; 2.7% in experiment [2]; 0.205% in [3]; 2.1% in experiment [4]; -3.86% in experiment [5]; -0.476% in experiment [6]. The Percent Effect in experiment [7] is 11.6%; in experiment [8] it was 7.16%; in experiment [9], 1.59%; in experiment [10], 9.76%; in experiment [11], -1.22%.
As for `CC(C)NC(=O)N1CCc2ncc(CN3CCOCC3)n2CC1`, the Percent Effect in [1] is 1.23%; in experiment [2], 0%; in experiment [3] it was 6.6%; in [4], 1.59%; in [5], -4.2%; in experiment [6], 0.319%. Moreover, the Percent Effect was found to be 14% in [7]; 4.62% in experiment [8]; 3.24% in experiment [9]; 7.69% in experiment [10]; 1.69% in experiment [11].
In the case of `COc1ncc(NC(=O)Nc2cc(C)ccc2OC)cn1`, the Percent Effect is -9.27% in experiment [1]; 15.6% in experiment [2]; -6.73% in experiment [3]; -2.77% in experiment [4]; 9.57% in experiment [5]; 0.645% in experiment [6]. In addition, the Percent Effect is 15.3% in experiment [7]; 10.7% in experiment [8]; 3.17% in experiment [9]; 11.5% in experiment [10]; -7.83% in experiment [11].
For the compound `CCOCCn1c(=O)[nH]c2cc(C(=O)N(C)CCc3cn[nH]c3)ccc21`, the Percent Effect amounted to 0.265% in [1]; 16.2% in [2]; 4.85% in [3]; 14.1% in experiment [4]; 5.6% in experiment [5]; 22.4% in [6]. The Percent Effect in [7] is 17.8%; in experiment [8], 13%; in experiment [9], 3.7%; in experiment [10], 12.2%; in [11], -7.29%.
In the case of `Cc1nn(C)c(N(C)C)c1CNCc1cccnc1`, the Percent Effect in [1] was -5.22%; in experiment [2], -2.7%; in [3], -6.42%; in experiment [4], -9.25%; in [5] it was -5.38%; in experiment [6], -1.74%. For the same compound, the Percent Effect was 12.4% in experiment [7]; -10.3% in experiment [8]; -4.3% in [9]; -6.17% in experiment [10]; -0.598% in [11].
With `CC(C)C(Sc1nnnn1-c1ccccc1)C(=O)NCc1cccnc1` (stereo not given), the Percent Effect in experiment [1] is -3.59%; in experiment [2] it was 7.79%; in [3] it was 1.33%; in experiment [4], -5.13%; in [5], -8.05%; in experiment [6], -1.42%. The Percent Effect in experiment [7] is 13%; in experiment [8] it was 17%; in experiment [9], 4.85%; in experiment [10], 9.76%; in experiment [11] it was -8.86%.
For the compound `COCCn1nc(C(=O)N(C)Cc2cnn(C)c2)ccc1=O`, the Percent Effect in [1] was -6.3%; in experiment [2] it was 15.8%; in [3] it was -7.26%; in [4], -8.02%; in experiment [5], 4.38%; in experiment [6] it was -8.28%. Besides, the Percent Effect in experiment [7] was 14.7%; in experiment [8], 9.08%; in experiment [9], 5.32%; in experiment [10] it was -2.6%; in experiment [11], -9.82%.
For `CC(C(=O)N1CCN(c2cnccn2)CC1)n1cncn1` (stereo not given), the Percent Effect in [1] is -0.0716%; in experiment [2], 1.27%; in [3], 4.88%; in experiment [4] it was 1.64%; in experiment [5] it was -4%; in experiment [6], 7.53%. In addition, the Percent Effect in experiment [7] is 8.23%; in [8] it was 11.1%; in experiment [9], 3.12%; in experiment [10], 10.1%; in experiment [11], -8.39%.
